Most compounds without a hit are left out; they make up all but 7.2% or so of the library.
NPR1 antag: blocks ANP-stimulated signaling of human Npr1 receptor | actives 1.6% (n = 76,000) | Potency, µM (series often up to 46.3 µM), without a hit: top-dose activity change, negative = inhibition, most hits filed as inhibitors | HEK293 hNpr1 GloSensor cGMP, ANP-stimulated luminescence; calls by dose curve; note: nearly all actives have a fitted effect of over 60% in size
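Compound pre-incubated 30 min at room temperature on GloSensor-loaded HEK293 cells stably carrying hNpr1 and the pGS-40F cGMP biosensor. Stimulation uses hNppA at 0.1 nM final; luminescence is taken at baseline and 20 min post-agonist.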
NIH3T3 tox: NIH 3T3 cell cytotoxicity. Potency, µM (series often up to 96.7 µM), inactives show top-dose activity change, negative = cytotoxicity, hits mostly inhibitors. actives 4.3% (n = 94,000). NIH 3T3 viability, CellTiter-Glo ATP luminescence, 48-72 h. AID 1345082; note: nearly all actives have a fitted effect of over 55% in size
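Cytotoxicity was measured by CellTiter-Glo ATP luminescence after 48 or 72 h compound exposure at 37 °C. Mouse NIH 3T3 fibroblasts were seeded at 400 cells/well and dosed by 23 nL pin transfer.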
HEK293 viab: cell viability loss counter-screen; HEK-293-SNCA-luc viability, GF-AFC fluorescence, 24 h; actives 0.12% (n = 150,000); Potency, µM (top dose mostly 57.1 µM), for inactives: top-dose activity change, negative = cytotoxicity, most hits filed as cytotoxic;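 note: 0% = DMSO-treated cells and -100% = medium-only wells without cells; nearly all actives have a fitted effect of over 30% in size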
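Cytotoxicity counterscreen: after 24 h compound treatment of genome-edited SNCA-luciferase HEK-293 cells, live-cell protease substrate GF-AFC read by fluorescence after 30 min; activity scaled between DMSO (0%) and medium-only (-100%), curves Hill-fitted.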
SNCA expr inhib: inhibitors of alpha-synuclein (SNCA) gene expression; AID 1671194; Potency, µM (series often up to 57.2 µM), inactives show at the top dose activity change, negative = inhibition, hits mostly inhibitors; actives 0.17% (n = 140,000); HEK-293 SNCA-luciferase knock-in, luminescence, 24 h;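 note: plate controls were DMSO cells for no effect and cell-free wells for full effect; nearly all actives have a fitted effect of over 45% in size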
HEK cytotox: kills HEK 293 cells. HEK 293 viability, ATP luminescence (CellTiter-Glo), 48-72 h. Potency, µM (titrated, usually from 115 µM), for inactives: at the highest dose activity change, negative = cytotoxicity, most hits filed as inhibitors. actives 6.6% (n = 94,000); note: nearly all actives have a fitted effect of over 60% in size
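HEK 293 cells at 250 cells/well were exposed to compounds by pintool transfer for 48 or 72 hr at 37 degree Celsius, 5% CO2. Viability was read as ATP-coupled luminescence with CellTiter-Glo after 10 min at room temperature.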
FLuc inh: inhibitors of firefly (Photinus pyralis) luciferase. P08659. purified P. pyralis luciferase, luminescence, biochemical. Potency, µM (highest dose often 115 µM), actives largely listed as inhibitors. actives 2.5% (n = 76,000); note: nearly all actives have a fitted effect of over 65% in size
Target sequence (P08659 whole entry, looked up): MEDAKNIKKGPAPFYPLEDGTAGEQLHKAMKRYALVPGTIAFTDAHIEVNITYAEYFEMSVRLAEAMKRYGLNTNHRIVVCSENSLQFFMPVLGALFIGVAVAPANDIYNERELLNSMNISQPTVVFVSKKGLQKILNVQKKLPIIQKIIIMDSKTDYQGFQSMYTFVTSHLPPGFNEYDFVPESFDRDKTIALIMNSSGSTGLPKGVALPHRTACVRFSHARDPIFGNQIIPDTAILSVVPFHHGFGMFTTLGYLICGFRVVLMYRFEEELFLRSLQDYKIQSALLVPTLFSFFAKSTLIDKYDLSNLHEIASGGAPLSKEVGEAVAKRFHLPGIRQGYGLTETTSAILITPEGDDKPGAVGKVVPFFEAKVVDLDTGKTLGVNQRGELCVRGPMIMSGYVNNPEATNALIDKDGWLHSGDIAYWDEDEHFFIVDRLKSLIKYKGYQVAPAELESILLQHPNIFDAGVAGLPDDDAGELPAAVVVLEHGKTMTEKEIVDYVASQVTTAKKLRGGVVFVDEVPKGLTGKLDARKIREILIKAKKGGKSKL
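Luminescence read by CCD imaging after purified firefly luciferase (10nM final) was added to substrate buffer holding 10uM D-luciferin and 10uM ATP, pH 7.5, pre-dosed with compound.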
Numbers without * were called inactive; i = inactive; ? = inconclusive; · = no result shown; [ ] = remark or other dose. Unless noted, calls come from the whole dose curve; as a rule, active = well fitted curve in the direction sought with a large enough effect; inconclusive = small, poorly fitted or top-dose-only effect, or another doubt; inactive = no such curve, though single readings can be large; an effect the other way counts as inactive or inconclusive. Unless noted, % is set by controls: 0 for no effect and ±100 for the full control effect; potency is the fitted concentration of half-maximal effect.

SMILES	NPR1 antag	NIH3T3 tox	HEK293 viab	SNCA expr inhib	HEK cytotox	FLuc inh
O=C1CC2(CCN(C(=O)c3ccc4c(c3)OCO4)CC2)Oc2ccccc21	6%	?	-13%	6%	?	i
O=C1COC[C@H]([C@H](O)c2ccc(NC(=O)c3ccnc(Cl)c3)cc2)N1	-2%[70.6 µM]	?	0%[87.6 µM]	2%[87.6 µM]	-15%[172 µM]	i
Cc1noc(C)c1S(=O)(=O)N1CCOC[C@H](Oc2ccc(C(F)(F)F)cc2)C1	-21%[70.6 µM]	?	-9%[87.6 µM]	-11%[87.6 µM]	63µM*	i
O=C(C1CCN(CC2CC2)CC1)N1CCC(c2nc3ncccc3[nH]2)CC1	·	-3%	8%	1%	i	·
COc1cc(OC)cc(C(=O)NCCn2ccn3nc(-c4cccc(OC)c4)cc3c2=O)c1	-16%	-24%	-14%	39%	-24%	18µM*
O=C(Nc1ccc2c(c1)C(=O)N1CCC[C@H]1C(=O)N2)c1cc(-c2cccnc2)n[nH]1	3%	i	-5%	-27%	-9%	i
COc1ccccc1-c1ccc(C(=O)N2CCC(C(=O)NCCCc3ccccc3)CC2)cc1	·	?	0%[12.5 µM]	12%	79µM*	·
CC1(CNC(=O)c2ccoc2)CCOCC1	9%	i	5%	?	-3%	i
CNC(=O)CN1CCCC(N2CCN(c3cccc(C(F)(F)F)c3)CC2)C1 (stereo unspecified)	2%	-32%	7%	10%	-19%	i
O=[S+]([O-])(NC1CCN(c2ccnc3ccnn23)CC1)c1cccc(C(F)(F)F)c1	·	?	15%	-3%	45µM*	·
O=C(NCCc1nc(-c2ccccc2)cs1)c1ccc2nccn2c1	-17%	?	?	-11%	40µM*	i
Oc1cc(-c2csc3ccccc23)cc2c1OCCNC2	-16%	?	2%	0%	20µM*	i
O=C(O)Cn1ccc2cc(OCC3CCN(C(=O)OC4CCCC4)CC3)cnc21	-2%[70.6 µM]	32µM*	-11%[87.6 µM]	-22%[87.6 µM]	i	?
COC(=O)[C@@H]1Cc2c([nH]c3ccccc23)[C@@H]2C[C@@H](NCCNC(C)=O)C[C@@H](c3cccc(Cl)c3)N12	2%	28µM*	-3%	40%	32µM*	i
CCOc1ccccc1C(=O)NC1CCN(c2cc(-c3ccc(OC)cc3)[nH]n2)CC1	-19%	35µM*	-28%	-10%	?	i
COc1ccc(CN2C=C(C(=O)OCc3noc(-c4ccccc4C)n3)C(C)=NS2(=O)=O)cc1	-18%	?	-13%	-11%	?	i
COc1cccc(OC)c1-c1c(-c2ccccc2)ncn1CCCSC	-23%	?	-4%	-15%	?	i
CCc1cccc2c(C(CC(=O)NCCOC)c3ccc(OC)c(OC)c3)c[nH]c12 (stereo unspecified)	0%	-7%	-3%	0%	-4%	i
O=C1COc2ccc(OCc3cncs3)nc2CN1Cc1ccccc1	-28%[70.6 µM]	?	-10%[87.6 µM]	-24%[87.6 µM]	?	i
Cc1ccc(-c2noc(-c3ccc(N4CCCCC4)c([N+](=O)[O-])c3)n2)cc1	·	·	-6%	-4%	·	·
COc1ccccc1CNC[C@H]1Cn2c(-c3cccc(Cl)c3)cnc2CO1	0%[70.6 µM]	?	1%[87.6 µM]	3%[87.6 µM]	79µM*	i
Cc1nn(-c2ccccc2[N+](=O)[O-])c(C)c1[C@@H]1C=C[C@@H](NCc2ccco2)C1	-17%[70.6 µM]	?	?	-25%[87.6 µM]	89µM*	i
CC(C)(C)CC(=O)Nc1cnc(-c2cccc(Cl)c2)nc1	4µM*	32µM*	-4%	?	35µM*	0.25µM*
O=C(Cc1cccc(Cl)c1)N1CCN(C(=O)c2nc3cccnc3n(Cc3ccccc3)c2=O)CC1	·	?	-4%[12.5 µM]	0%	?	·
Cc1ccccc1CN1Cc2nc(-c3ccsc3)ccc2OCC1=O	-18%[70.6 µM]	?	-5%[87.6 µM]	-9%[87.6 µM]	89µM*	i
SMILES	NPR1 antag	NIH3T3 tox	HEK293 viab	SNCA expr inhib	HEK cytotox	FLuc inh
O=C(NCc1cccc(Cl)c1)C1CCc2nnc(CN[S+](=O)([O-])c3ccccc3Cl)n21 (stereo unspecified)	·	-19%	-11%	29%	i	·
Cc1cn2nc(C(=O)NCc3ccc(C(C)C)cc3)cc2c(=O)[nH]1	11%	-30%	7%	145%	?	14µM*
CCC(CC)C(=O)NC[C@@H]1C=C(C)[C@H](Cc2nc3ccc(F)cc3[nH]2)C[C@H]1C(C)C	-28%[70.6 µM]	100µM*	?	-25%[87.6 µM]	?	i
c1ccc(-c2nc3ncccc3[nH]2)nc1	21%[70.6 µM]	?	12%[87.6 µM]	83%[87.6 µM]	?	i
COc1ccc(NC(=O)c2ccc3c(c2)N(S(C)(=O)=O)CC3)cc1Cl	?	-23%	-2%	?	?	1µM*
COC(=O)c1cc(NC(=O)CCc2c(C)nc3cc(-c4ccccc4)nn3c2C)cc(C(=O)OC)c1	·	·	-3%	-13%	·	·
COc1ccc(Nc2cnc3ccc(-c4ccc(F)cc4)nn23)cc1	-2%[70.6 µM]	?	-9%[87.6 µM]	-9%[87.6 µM]	?	i
Cc1ccnc(N2CCN(C3CCC4(CCNCC4)CC3)CC2)c1	0%	?	-6%	?	45µM*	i
Cc1ccc(C(=O)NC2CCCN(c3cc(-c4ccc(F)cc4)[nH]n3)C2)cn1 (stereo unspecified)	-2%	-26%	-14%	4%	20µM*	?
COCCNC(=O)[C@@H]1Cc2cn(Cc3nccn3C)c3cccc(c23)[C@H](CC(C)C)N1	4%[70.6 µM]	-22%[174 µM]	-19%[87.6 µM]	?	40µM*	i
CNC(=O)CCn1ncc2cc(OC3CCc4cccc(-c5cccc(CO)c5)c43)ccc21 (stereo unspecified)	-1%[70.6 µM]	?	?	-15%[87.6 µM]	79µM*	?
COc1ccc(CC(=O)N2CCCN(c3cc(-c4ccccc4)[nH]n3)CC2)cc1	0%	-25%	2%	-13%	?	i
Cc1noc(C)c1S(=O)(=O)N1CCC[C@H](n2c(=O)n(C)c3cccnc32)C1	-2%	-21%	9%	-6%	?	i

Bioassay records from PubChem BioAssay.
